Potency data for 66 compounds are collected here from PubChem BioAssay AID743286 (National Center for Advancing Translational Sciences (NCATS), 2014).

Molecules are shown by their SMILES. In all, about 1,100 compounds went through this assay and about 340 (31%) were called active. About 40% were inconclusive and are not listed. The call rests on the fitted dose curve; in most records, active means well fitted inhibition curve with a large enough effect; inconclusive means small, poorly fitted or top-dose-only effect; inactive means flat fitted curve, though single readings scatter. A selection follows. Where a call stands in place of a potency, no number is given.
Potency means the concentration at half of the fitted maximal effect.

The target of the assay is Phosphatidylinositol 5-phosphate 4-kinase type-2 alpha (Homo sapiens) (UniProt P48426). As to the kind of experiment: qHTS for Inhibitors of PI5P4K: Confirmation in Primary Assay. Further: nearly all actives have a fitted effect of over 65% in size. The note with it: PI5P4Kalpha enzyme, ADP-Glo luminescence, 60 min; series mostly up to 76.9 µM. The procedure, abridged: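 Hits from a qHTS screen were retested in the same PI5P4Kα ADP-Glo format: 5 microM ATP, HEPES pH 7.4 buffer with CHAPS and EGTA, 60 min room-temperature reaction, single end-point luminescence read.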
Chain of Phosphatidylinositol 5-phosphate 4-kinase type-2 alpha (Homo sapiens) (P48426 whole entry, looked up): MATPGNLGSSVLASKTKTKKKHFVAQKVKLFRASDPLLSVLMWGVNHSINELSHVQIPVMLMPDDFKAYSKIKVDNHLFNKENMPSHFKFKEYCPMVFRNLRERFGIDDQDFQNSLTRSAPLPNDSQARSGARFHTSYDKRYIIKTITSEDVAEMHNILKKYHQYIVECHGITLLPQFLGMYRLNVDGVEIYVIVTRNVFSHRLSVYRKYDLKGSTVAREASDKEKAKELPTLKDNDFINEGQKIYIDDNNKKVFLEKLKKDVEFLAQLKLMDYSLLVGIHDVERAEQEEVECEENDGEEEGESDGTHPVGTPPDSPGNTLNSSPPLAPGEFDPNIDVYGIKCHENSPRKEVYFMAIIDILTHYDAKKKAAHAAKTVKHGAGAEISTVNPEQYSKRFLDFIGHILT
Background: qHTS replaces the single test concentration by a dilution series.
Take `CCOC(=O)c1cnc2cc(C)ccn2c1=O`: the Potency result is “inactive”. Regarding `Nc1sc2c(c1C(=O)c1ccccc1)CCCC2`, the Potency result was “inactive”.

In the case of `COc1ccc(NC(=O)CSc2nnc(-c3ccco3)c(-c3ccco3)n2)cc1OC`, the Potency entry is “inactive”. `NC(=O)c1c(NC(=O)c2ccccc2)sc2c1CCC2`: the Potency was 25.1 µM (active). With `COc1ccc(S(=O)(=O)N2CCN(C(=O)C3COc4ccccc4O3)CC2)cc1` (stereo unspecified), the Potency is 10 µM (active). For the compound `COc1ccc(N(C(=O)C2CSC(=O)C2)C(C(=O)NC(C)(C)C)c2ccncc2)cc1` (stereo unspecified), the Potency result was “inactive”. As for `NC(=O)c1ccc(-n2c(CCC(=O)O)ccc2-c2cccs2)cc1`, the Potency was 3.98 µM (active). Take `COc1ccc2[nH]c(=O)c(CN(Cc3nnnn3Cc3ccco3)C3CCCCC3)cc2c1`: the Potency result was “inactive”. With `O=C(COc1ccc2ccccc2c1)Nc1cccc(C(=O)Nc2ccccc2C(=O)O)c1`, the Potency is 20 µM (active). `COC(=O)c1ccccc1NC(=O)CN1CCC(n2nnc3cc(C(F)(F)F)ccc32)CC1`: the Potency entry was “inactive”. With `CC1CCCCN1C(=O)Cn1cnc2cc([N+](=O)[O-])ccc2c1=O` (stereo unspecified) the entry was “inactive”; with `O=S(=O)(c1ccc2nc(-c3ccco3)c(-c3ccco3)nc2c1)N1CCOCC1`, 15.8 µM (active); with `COc1ccccc1NC(=O)Cc1nnc(SCC(=O)Nc2ccccc2F)n1C`, “inactive”.

Consider `Cc1cc2ccccc2nc1SCC(=O)NC1CCCC1`, for which the Potency entry is “inactive”.

With `Cc1cccc(C2Nc3ccccc3C(=O)N2c2ccc(F)cc2)n1` (stereo unspecified), the Potency result was “inactive”. For the compound `COC(=O)Cc1c(C)nc2nc(-c3ccc(C)cc3)[nH]n2c1=O`, the Potency was 6.31 µM (active). For `Cc1noc(C)c1CCC(=O)N1CCCC(CCC(=O)NCc2ccc(F)c(F)c2)C1` (stereo unspecified), the Potency result is “inactive”.

As to `O=C(c1ccc(F)cc1)c1cc2ccc(O)cc2oc1=O`, the Potency is 10 µM (active).

`CC(C)c1ccc(CNc2nc(NCC3CC3)nc3ccsc23)cc1`: the Potency entry is “inactive”. In the case of `Nc1c(C(=O)O)cnc2c(-c3ccc(Cl)cc3)cnn12` it was 6.31 µM (active). With `COc1ccc(N(C(=O)c2ccccc2)S(=O)(=O)c2cccs2)cc1` the entry was “inactive”. Regarding `O=C(Nc1cccc2cccnc12)c1csc(COCCO)n1`, the Potency entry was “inactive”.

Consider `O=c1[nH]c2ccccc2n2c(-c3ccccc3)nnc12`, for which the Potency is 5.01 µM (active). For `CCN(CC)CCCCCC(=O)Nc1ccccc1C(=O)Nc1ccccc1`, the Potency result is “inactive”. As for `CCn1cc(C(=O)N2CCN(c3cccc(C)c3C)CC2)c(=O)c2ccc(C)nc21`, the Potency entry is “inactive”. With `COc1cccc2c1C(=O)C[C@]1(CCCC[C@@H]1C)O2` the entry was “inactive”. For the compound `COc1ccccc1N(CC(=O)N1CCC(C(N)=O)CC1)S(=O)(=O)c1ccccc1`, the Potency entry was “inactive”. With `Cc1cc(NC(=O)CCCn2cc([N+](=O)[O-])cn2)n(Cc2ccc(F)cc2)n1` the entry was “inactive”; with `COc1ccc(N2CC(O)=C(c3nc(-c4ccccc4)cs3)C2=N)cc1`, “inactive”. In the case of `C[C@H]1CN=C(Nc2ccccc2)N1CCCC1CCCCC1` it was “inactive”; in that of `O=C(Nc1nc(-c2ccco2)cs1)c1ccccc1`, “inactive”. As for `COc1cccc(C2CC(=O)N3CN(c4cccc(Cl)c4C)CSC3=C2C#N)c1OC` (stereo unspecified), the Potency was 39.8 µM (active). With `CC[C@]12c3[nH]c4cc(-c5ccco5)ccc4c3CCN1C(=O)[C@@H](CC(=O)NCCC1=CCCCC1)C[C@@H]2C(=O)N1CCN(C(=O)c2ccco2)CC1`, the Potency result is “inactive”. With `Cc1ccc2c(CC(=O)OCC(=O)N(CC(C)C)c3c(N)n(Cc4ccccc4)c(=O)[nH]c3=O)coc2c1` the entry was “inactive”; with `COc1ccc(CCn2c(O)cc3nn(-c4nc5ccccc5s4)c(=O)c-3c2C)cc1`, 11.2 µM (active). With `CN(Cc1ccccc1)C(=O)c1csc([C@H]2C[C@H](O)[C@@H](CO)O2)n1`, the Potency result was “inactive”.

Regarding `O=C(NCc1ccco1)c1cc2ccc(O)cc2oc1=O`, the Potency was 14.1 µM (active). Regarding `CCOc1ccc(S(=O)(=O)N2CCN(c3ccc(C)cc3C)CC2)cc1`, the Potency result was “inactive”.

For the compound `O=C(Cn1cnc2c(OCc3ccccc3)ncnc21)NCc1nc2ccccc2[nH]1`, the Potency result is “inactive”. Turning to `COc1ccc(Cl)cc1C(Nc1cccnc1)c1ccc2cccnc2c1O` (stereo unspecified), the Potency was 12.6 µM (active).

`Cc1ccc(CNC(=O)c2ccc(-n3cccc3)cc2)cc1`: the Potency was 12.6 µM (active). On to `N#Cc1c(NC(=O)CSc2ncnc3sccc23)oc(-c2ccco2)c1-c1ccco1`, for which the Potency is 17.8 µM (active). Regarding `COc1cccc2cc(C(C)N(CCCN3CCOCC3)C(=O)Nc3ccccc3)oc12` (stereo unspecified), the Potency result was “inactive”.

In the case of `N#CC1=C2SCN(c3ccccc3)CN2C(=O)CC1c1cccs1` (stereo unspecified), the Potency was 15.8 µM (active). Turning to `CCCn1c(=O)c2[nH]c(-c3ccc(S(=O)(=O)O)cc3)nc2n(CCC)c1=O`, the Potency was 14.1 µM (active).

Take `COc1cc2nc(COc3ccccc3[N+](=O)[O-])oc(=O)c2cc1OC`: the Potency entry is “inactive”.

As to `Cc1nn(-c2ccccc2)c2nc(=O)n(-c3ccccc3)cc12`, the Potency entry is “inactive”.

As for `O=C(Nc1cccc(S(=O)(=O)NC2=NCCCCC2)c1)c1cc(-c2ccco2)nc2ccccc12`, the Potency is 2.82 µM (active).

As for `Cc1csc(NC(=O)c2cc(-c3ccco3)nc3ccccc23)n1`, the Potency is 10 µM (active). Regarding `Cc1ccc(-c2csc(NC(=O)c3ccc(Br)cc3)c2C(=O)O)cc1`, the Potency is 14.1 µM (active). In the case of `O=C(NCCCN1CCOCC1)c1sc2cc([N+](=O)[O-])ccc2c1Cl` it was 14.1 µM (active); in that of `O=C(NC1CCC(O)CC1)c1cc(-c2ccco2)nc2ccccc12` (stereo unspecified), 12.6 µM (active); in that of `O=C(CCS(=O)(=O)c1ccc2c(c1)NC(=O)CS2)NCCc1ccc(Cl)cc1`, “inactive”.

In the case of `COC(=O)CNC(=O)C1Cc2ccccc2CN1S(=O)(=O)c1cccs1` (stereo unspecified), the Potency entry is “inactive”. As for `Cn1c(=O)c2c(-c3ccccc3)n(-c3cccc(O)c3)cc2n(C)c1=O`, the Potency entry was “inactive”. `CCN1CCN(Cc2ccc(NC(=O)c3ccc(C)c(NC(=O)c4cc(-c5ccc(Br)cc5)n[nH]4)c3)cc2C(F)(F)F)CC1`: the Potency was 28.2 µM (active). For the compound `O=C(c1cccnc1)N(c1cc2sc(=O)oc2c2ccccc12)S(=O)(=O)c1ccccc1`, the Potency result was “inactive”. Regarding `Cc1cc(NC(=O)CN2CCN(C)CC2)no1`, the Potency result is “inactive”. For `O=S(=O)(Nc1ccc2cn[nH]c2c1)c1ccccc1`, the Potency entry is “inactive”. In the case of `COc1ccc(CCNC(=O)CNCC(c2ccccc2)N(C)C)cc1OC` (stereo unspecified) it was “inactive”; in that of `Cc1oc(-c2ccc(Cl)cc2)cc1-c1nn2c(-c3ccoc3C)nnc2s1`, 14.1 µM (active). `COc1ccccc1Cc1c(-c2ccco2)nc2c(C)cc(Br)cn12`: the Potency result is “inactive”. Regarding `CN(c1cccc(NC(=O)c2ccc(N(C)S(=O)(=O)c3ccccc3)cc2)c1)S(C)(=O)=O`, the Potency result was “inactive”. With `NC(=O)c1ccsc1NC(=O)COC(=O)c1ccccc1F` the figure was 22.4 µM (active). As to `C[C@H](NC(=O)c1cc2c(cn1)[nH]c1ccccc12)C(=O)O`, the Potency was 10 µM (active). In the case of `CN1CCN(C(c2ccc(Br)cc2)c2cc(Cl)c3cccnc3c2O)CC1` (stereo unspecified) it was 15.8 µM (active).
